# PLCg1 inh = inhibitors of human phospholipase C gamma1; purified PLC-gamma1, fluorogenic substrate, fluorescence; P19174; inhibition, % at 12.2 µM; 0.84% of 370,000 active; in the data active means inhibition above about 9.5%
# proKLK7 act = proKLK7 (human) activation, primary screen; purified proKLK7, EDANS-DABCYL substrate fluorescence; 100% is mature enzyme control, 0% vehicle; P49862; AID 652039; activation, % at 7 µM; 0.9% of 370,000 active;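 active means activation above the mean of all tested compounds plus 3 SD, computed per campaign excluding outliers beyond control limits, cut at about 13% in these data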
# ADAM17 inh = inhibits human ADAM17; P78536; recombinant ADAM17, EDANS/DABCYL FRET peptide cleavage; inhibition, % at 6.95 µM; 0.83% of 370,000 active;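 active means inhibition above the mean of compounds lying between control limits plus 3 SD, set per campaign, cut at about 8.5% in these data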;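 further: 0% = DMSO-only wells as the low control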
# ADAM10 inh = inhibitors of human ADAM10; recombinant ADAM10, EDANS/DABCYL FRET peptide cleavage, 3 h; O14672; 0.62% of 370,000 active; inhibition, % at 7 µM;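 active means inhibition above a per-campaign cutoff equal to the mean of compounds falling between control-based bounds plus 3 SD, cut at about 20% in these data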;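 further: 0% = DMSO wells while the 100% control is not disclosed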
# PLCb3 inh = inhibitors of human phospholipase C beta3; 0.18% of 370,000 active; Q01970; Purified PLC-beta3, fluorogenic substrate, fluorescence; AID 720704; inhibition, % at 12.2 µM; in the data active means inhibition above about 11%;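 further: 0% = median of compound wells on plate and 100% = full blocker control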
# ADAM10 confirm = human ADAM10 inhibition, confirmation | shares compounds with ADAM10 inh | ADAM10 QFRET peptide cleavage, EDANS fluorescence | inhibition, % at 6.95 µM | 1% of 2,100 active | AID 743208;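 active means inhibition above about 20% chosen separately for each screening run, limit read from the data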;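 further: 0% = DMSO wells and 100% = marimastat wells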
# ADAM17 ctr = inhibits human ADAM17 in ADAM10 exosite counter-screen | shares compounds with ADAM10 inh | 0.5% of 2,100 active | inhibition, % at 6.95 µM | ADAM17 QFRET peptide cleavage, EDANS fluorescence;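 active means mean triplicate inhibition above the solvent-only control wells' mean plus 3 SD, cut at about 12% in these data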;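 further: 0% = DMSO wells and 100% = marimastat wells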
# Active calls of the source: *; i = inactive; . = not tested or not shown. Rows were chosen to be rich in hits. Some 2.9% of all compounds tested hit in one or more screens of this group.
SMILES,PLCg1 inh,proKLK7 act,ADAM17 inh,ADAM10 inh,PLCb3 inh,ADAM10 confirm,ADAM17 ctr
COC(=O)C1=C(C(=O)OC)[C@@H]2N(C)c3ccccc3[C@@]23C[C@@H](CO)N(C(=O)NCCBr)C3=N1,0.3,-0.3,-0.5,2.1,0.6,.,.
C[C@H]1CN([C@@H](C)CO)C(=O)Cc2cc(NC(=O)CCC(F)(F)F)ccc2O[C@H]1CN(C)Cc1ccc(-c2ccccc2)cc1,3.4,0.3,7.6,28.7*,4.2,6.6,2.3
O=C(CCN1CCN(c2ccccc2)CC1)NNC(=S)Nc1ccccc1Cl,3.3,0.3,15.0*,20.7*,0.3,0.8,1.0
COC(=O)[C@H]1C[C@H](OC(=O)Nc2cccs2)[C@@]2(O)CN(S(=O)(=O)c3ccc(C)cc3)CC2[C@H]1C(=O)OC (stereo not given in full),-2.5,0.0,-4.2,-7.5,-4.8,.,.
CCOC(=O)N1CCN(C(=O)C[C@H]2C[C@@]3(C(=O)OC)C(=C[C@H](C4CCCC4)O[C@@H]3C)N(Cc3cccc4ccccc34)C2=O)CC1,3.6,0.0,7.7,23.6*,0.9,7.7,1.6
Cc1cc(NC(=O)COC(=O)c2ccc(OC(F)(F)F)cc2)no1,2.8,-0.5,-3.8,-14.3,-5.3,.,.
Cc1ccc2[nH]c(=O)c3cc(C(=O)NCCC(C)C)sc3c2c1,-8.7,-1.9,-20.9,-37.3,-14.2,.,.
COc1ccc(CNC(=O)c2ccc(-c3ccc(F)c(F)c3)c3ccoc23)cc1OC,0.8,0.9,7.8,20.5*,2.2,8.9,2.3
CN(CCCC1CCCC1)C(=O)c1cc(COc2ccc(F)cc2F)on1,0.9,-0.4,1.4,21.8*,-7.1,5.3,2.0
CC(CC(=O)Nc1ccc2c(c1)c(=O)n(C)n2Cc1ccc(F)cc1)c1ccccc1 (stereo not given),-309.7,3.2,i,i,-414.2,.,.
Fc1ccccc1NC(=S)NNc1ncc(C(F)(F)F)cc1Cl,6.0,-0.4,5.1,20.7*,-1.7,1.9,1.4
CN(CCC1CCCCO1)C(=O)c1cc(COc2ccc(F)cc2F)on1 (stereo not given),-0.7,0.2,-0.7,-10.3,-0.8,.,.
COc1ccc(-c2nnc(SCC(=O)NN=C(C)c3cccc4ccccc34)n2-c2ccc(C)cc2)cc1,2.1,0.3,-1.3,0.0,0.0,.,.
CC1(C)CN(c2ccc(N3CC(C)(C)C3=O)cc2)C1=O,3.6,0.0,-2.4,-0.6,-3.6,.,.
COC(=O)c1cc(NC(=O)CN(c2ccc(OC)cc2)S(=O)(=O)c2ccc(F)cc2)ccc1Cl,-1.7,-0.2,8.6,22.0*,0.8,9.6,2.3
COc1ccc(CN(C)CC(=O)NC(=O)NC2CCCCC2)cc1,4.3,-0.8,-3.3,20.9*,-2.1,0.3,0.0
Cc1onc(-c2ccccc2)c1-c1nnc(COC(=O)c2ccc(O)cc2)o1,0.5,-0.2,6.7,22.0*,-2.9,0.3,0.4
Nc1nc(CN2CCN(c3ccccn3)CC2)nc(Nc2ccc(Cl)cc2)n1,2.1,-0.1,0.5,-3.7,-4.0,.,.
O=C(NNC(=O)c1cc(-c2cccc(Br)c2)nc2ccccc12)c1csc(N2CCOCC2)n1,-19.6,-0.2,6.8,21.9*,-21.5,9.5,2.5
COc1ccc(S(=O)(=O)N2CCN(C(=O)c3ccc([N+](=O)[O-])o3)CC2)cc1,8.9,-0.8,5.2,21.0*,4.7,0.7,0.7
COc1ccc2c(c1)C[C@]1(C)c3ccccc3C(=O)N(Cc3ccccc3)[C@H]21,2.9,1.5,5.0,25.9*,2.2,3.1,1.1
COc1ccc(C2Nc3ccccc3C(=O)N2Cc2cccnc2)cc1COc1c(C)cccc1C (stereo not given),-338.1,.,-271.5,i,-482.2,.,.
CN(CC(=O)Nc1ccc(Cl)c(C(F)(F)F)c1)C(=O)Cc1c[nH]c2ccccc12,-3.8,0.0,-4.1,25.1*,-1.6,1.4,0.1
O=C(OCC(=O)N1CCCC1)c1cc(Cl)ccc1Cl,0.5,0.5,-2.1,-6.7,-5.7,.,.
O=C(OCc1cn(Cc2cc(F)cc(F)c2)nn1)N1CCOCC1,-1.8,-0.1,-3.0,-4.6,1.1,.,.
COc1ccccc1N1CCN(S(=O)(=O)c2ccc3c(c2)CCC(=O)N3)CC1,1.1,-0.2,1.3,5.5,0.3,.,.

# Screening results from PubChem.
